The target of assay [1] is Muscarinic acetylcholine receptor M1 (Homo sapiens) (UniProt P11229). The assay is described as follows: NVS_GPCR_hM1: NovaScreen (NVS) G Protein-Coupled Receptor Assay for human Muscarinic, M1 Receptor (AID 2283270). Summed up:
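Actives from a duplicate 25 uM single-point screen were retested in concentration series. Binding measured as displacement of a radioligand from CHO-derived receptor preparation, 1 h incubation, filtration and scintillation counting, analysed as signal loss against DMSO.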

Assay [2] concerns the target Muscarinic acetylcholine receptor M3 (Homo sapiens) (UniProt P20309). The assay can be described thus: NVS_GPCR_hM3: NovaScreen (NVS) G Protein-Coupled Receptor Assay for human Muscarinic, M3 Receptor (AID 2283272). Summed up: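 Radioligand displacement binding on human M3 receptor in CHO-derived membranes, 1 h incubation, filter-based scintillation counting. Primary screen in duplicate at 25 uM; actives followed up in concentration series; loss of signal versus DMSO.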

The target of assay [3] is Muscarinic acetylcholine receptor M2 (Homo sapiens) (UniProt P08172). The assay is described as follows: NVS_GPCR_hM2: NovaScreen (NVS) G Protein-Coupled Receptor Assay for human Muscarinic, M2 Receptor (AID 2283273). A digest of the protocol: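 Radioligand competition binding, cell-free, receptor from CHO; 1 h incubation; scintillation detection. Primary testing at 25 uM in duplicate.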

For assay [4], the target named is human Muscarinic, M4 Receptor, CHRM4 (gene 1132) (UniProt P08173). The assay is described as follows: NVS_GPCR_hM4: NovaScreen (NVS) G Protein-Coupled Receptor Assay for human Muscarinic, M4 Receptor (AID 2283274). A digest of the protocol: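 Filter-based scintillation counting of radioligand bound to CHO-expressed human M4 preparations after 1 h; loss of signal fitted versus DMSO. Initial duplicate testing at 25 uM, concentration-response follow-up for actives.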

Assay [5] has as its target Muscarinic acetylcholine receptor M5 (Homo sapiens) (UniProt P08912). The assay can be described thus: NVS_GPCR_hM5: NovaScreen (NVS) G Protein-Coupled Receptor Assay for human Muscarinic, M5 Receptor (AID 2283275). Summed up:
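Chemicals passing a primary duplicate screen at 25 uM were run as singleton concentration series, maximum 50 uM. Displacement of a specific radioligand from CHO-extracted receptor was read by filter scintillation after 1 h, relative to DMSO.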

The target of assay [6] is human Neuropeptide Receptor Y1 (NPY1), NPY1R (gene 4886) (UniProt P25929). The assay can be described thus: NVS_GPCR_hNPY1: NovaScreen (NVS) G Protein-Coupled Receptor Assay for human Neuropeptide Receptor Y1 (NPY1) (AID 2283276). Summed up: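 Displacement of specific radioligand from NPY1 receptor of SK-N-MC origin, read by filtration and scintillation after 1 h. Compounds first tested at 25 uM in duplicate, then actives in concentration series; signal loss relative to DMSO.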

Assay [7] addresses Neuropeptide Y receptor type 2 (Homo sapiens) (UniProt P49146). The assay can be described thus: NVS_GPCR_hNPY2: NovaScreen (NVS) G Protein-Coupled Receptor Assay for human Neuropeptide Receptor Y2 (NPY2) (AID 2283277). A digest of the protocol:
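Chemicals were first tested in duplicate at 25 uM, then actives in singleton concentration series to 50 uM. Tracer binding to SK-N-MC-derived protein measured cell-free after 1 h via filter scintillation; signal loss relative to DMSO.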

The target of assay [8] is human Neurotensin Receptor (NTS), NTSR1 (gene 4923) (UniProt P30989). The assay is described as follows: NVS_GPCR_hNTS: NovaScreen (NVS) G Protein-Coupled Receptor Assay for human Neurotensin Receptor (NTS) (AID 2283279). Summed up:
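Compounds competed with a radiolabelled ligand for binding to CHO-derived human neurotensin receptor; bound signal counted after filtration, 1 h. Screened first at a single concentration of 25 uM in duplicate, then concentration series to 50 uM maximum for actives.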

Assay [9] deals with human Vasopressin 1A Receptor (V1A), AVPR1A (gene 552) (UniProt P37288). The assay is described as follows: NVS_GPCR_hV1A: NovaScreen (NVS) G Protein-Coupled Receptor Assay for human Vasopressin 1A Receptor (V1A) (AID 2283284). Summed up:
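Single-concentration duplicate screen at 25 uM, with concentration-response follow-up (top 50 uM) for actives. The assay measured displacement of a radioligand from human platelet-derived receptor after 1.5 h, detected by filtration and scintillation counting.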

The target of assay [10] is mouse Cholecystokinin, CCK1 Receptor (CCKA), Cckar (gene 12425) (UniProt O08786). The assay can be described thus: NVS_GPCR_mCCKAPeripheral: NovaScreen (NVS) G Protein-Coupled Receptor Assay for mouse Cholecystokinin, CCK1 Receptor (CCKA) (AID 2283285). Summed up: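 Chemicals were first screened in duplicate at 25 uM, with those meeting threshold (e.g., 30% inhibition) retested in singleton concentration series to 50 uM maximum. Binding of radioligand to mouse pancreatic membranes was read after 2 h by filtration and scintillation counting.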

Assay [11] has as its system rabbit Platelet Activating Factor Receptor (PAF), gene 100354046. The assay is described as follows: NVS_GPCR_rabPAF: NovaScreen (NVS) G Protein-Coupled Receptor Assay for rabbit Platelet Activating Factor Receptor (PAF) (AID 2283287). A digest of the protocol:
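Rabbit platelet membrane preparation; radioligand displacement read by filter-based scintillation counting 1 h after dosing, loss of signal versus DMSO. Primary screen in duplicate at 25 uM, actives followed up in concentration series.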

For assay [12], the system named is 5-hydroxytryptamine receptor 2C (pig). The assay can be described thus: NVS_GPCR_p5HT2C: NovaScreen (NVS) G Protein-Coupled Receptor Assay for pig Serotonin, 5-Hydroxytryptamine Receptor 2C (5HT2C) (AID 2283288). Summed up:
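Radioligand displacement on membranes from pig choroid plexus, detected by filter scintillation counting after 1 h. Tested first at a single 25 uM in duplicate, then in concentration-response for actives; DMSO served as baseline.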

The target in assay [13] is human Opioid Receptor Mu (Opiate Mu), OPRM1 (gene 4988) (UniProt P35372). The assay can be described thus: NVS_GPCR_hOpiate_mu: NovaScreen (NVS) G Protein-Coupled Receptor Assay for human Opioid Receptor Mu (Opiate Mu) (AID 2283290).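 Further: hits lower bound tracer signal versus DMSO meaning displacement of the ligand.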 Summed up: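 Primary screen in duplicate at 25 uM, with actives followed in concentration series. CHO-derived receptor membranes, cell-free; bound radioligand read by scintillation counting after filtration at 2.5 h, decrease scored against DMSO.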

In assay [14] the target is human Opioid Receptor Delta 1 (Opiate D1), OPRD1 (gene 4985) (UniProt P41143). The assay is described as follows: NVS_GPCR_hOpiate_D1: NovaScreen (NVS) G Protein-Coupled Receptor Assay for human Opioid Receptor Delta 1 (Opiate D1) (AID 2283280). Summed up: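 Membrane preparations from CHO cells bearing the human receptor were incubated 1 h with test chemical, and bound radioligand was counted after filtration. Actives from 25 uM duplicate screening were retested in concentration-response.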

Assay [15] addresses human Thromboxane A2 Receptor (TXA2), TBXA2R (gene 6915) (UniProt P21731). The assay is described as follows: NVS_GPCR_hTXA2: NovaScreen (NVS) G Protein-Coupled Receptor Assay for human Thromboxane A2 Receptor (TXA2) (AID 2283282).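 Further: actives reduce bound radioligand signal relative to DMSO baseline.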 A digest of the protocol: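 Human platelet-derived receptor preparation incubated with test chemical and radiolabelled ligand for 1 hour, cell-free. Bound label was separated by filtration and counted; displacement relative to DMSO controls gave activity, screened at 25 uM, then titrated.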

The target of assay [16] is human Orphanin, Opioid Related Nociceptin Receptor 1 (ORL1), OPRL1 (gene 4987) (UniProt P41146). The assay is described as follows: NVS_GPCR_hORL1: NovaScreen (NVS) G Protein-Coupled Receptor Assay for human Orphanin, Opioid Related Nociceptin Receptor 1 (ORL1) (AID 2283283). A digest of the protocol: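 Cell-free binding using HEK293-derived receptor protein: radioligand displacement measured by filter scintillation 1 hour after dosing. Primary testing at 25 uM in duplicate, followed by singleton concentration series up to 50 uM; DMSO served as negative control.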

Assay [17] deals with human Leukotriene B4 Receptor 1 (LTB4-BLT1), LTB4R (gene 1241) (UniProt Q15722). The assay can be described thus: NVS_GPCR_hLTB4_BLT1: NovaScreen (NVS) G Protein-Coupled Receptor Assay for human Leukotriene B4 Receptor 1 (LTB4-BLT1) (AID 2283271). Summed up:
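Cell-free human neutrophil receptor preparation, 1 h exposure, radioligand binding read by filter scintillation counting. Single 25 uM duplicate screen, then concentration series topping at 50 uM; binding loss scored against DMSO baseline.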

Assay [18] addresses rat Serotonin, 5-Hydroxytryptamine Receptor 1 (5HT1), Non-Selective Binding, Htr1a (gene 24473) (UniProt P19327). The assay can be described thus: NVS_GPCR_r5HT1_NonSelective: NovaScreen (NVS) G Protein-Coupled Receptor Assay for rat Serotonin, 5-Hydroxytryptamine Receptor 1 (5HT1), Non-Selective Binding (AID 2283286). Summed up:
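Binding of a radioligand to rat cortex membranes is read by filtration and scintillation counting after 1 h. Compounds were screened at 25 uM in duplicate. Actives were then titrated to a top of 50 uM. DMSO is the baseline.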

Assay [19] deals with guinea pig Bradykinin Receptor B2 (BK2), BDKRB2 (gene 100135486) (UniProt O70526). The assay is described as follows: NVS_GPCR_gBK2: NovaScreen (NVS) G Protein-Coupled Receptor Assay for guinea pig Bradykinin Receptor B2 (BK2) (AID 2283292). A digest of the protocol:
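Guinea pig ileum membrane preparation incubated 1 h with radioligand and test chemical; bound counts measured after filtration. Primary duplicate screening at 25 uM, then singleton concentration series with a 50 uM top dose; DMSO as baseline.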

Results filed as inconclusive are left out. Active and inactive are the calls of the source. How the source made its calls: active means hit-call score of the fitted dose curve at least 0.9, where 1 is the maximum; inconclusive means response in the unintended direction; inactive means score below 0.9.

Chain of human Opioid Receptor Mu (Opiate Mu), OPRM1 (gene 4988) (P35372 whole entry, looked up): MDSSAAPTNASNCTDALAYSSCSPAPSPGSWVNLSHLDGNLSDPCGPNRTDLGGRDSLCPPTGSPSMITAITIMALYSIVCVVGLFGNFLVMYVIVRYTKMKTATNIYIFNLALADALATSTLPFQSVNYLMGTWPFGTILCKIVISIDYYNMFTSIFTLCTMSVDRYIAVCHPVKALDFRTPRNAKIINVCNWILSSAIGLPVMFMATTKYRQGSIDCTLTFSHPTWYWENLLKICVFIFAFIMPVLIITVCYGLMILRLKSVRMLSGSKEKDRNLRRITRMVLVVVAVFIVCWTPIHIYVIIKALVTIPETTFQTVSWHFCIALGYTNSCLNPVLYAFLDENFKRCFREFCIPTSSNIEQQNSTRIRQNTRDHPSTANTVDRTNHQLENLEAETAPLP
Chain of Muscarinic acetylcholine receptor M1 (Homo sapiens) (P11229 whole entry, looked up): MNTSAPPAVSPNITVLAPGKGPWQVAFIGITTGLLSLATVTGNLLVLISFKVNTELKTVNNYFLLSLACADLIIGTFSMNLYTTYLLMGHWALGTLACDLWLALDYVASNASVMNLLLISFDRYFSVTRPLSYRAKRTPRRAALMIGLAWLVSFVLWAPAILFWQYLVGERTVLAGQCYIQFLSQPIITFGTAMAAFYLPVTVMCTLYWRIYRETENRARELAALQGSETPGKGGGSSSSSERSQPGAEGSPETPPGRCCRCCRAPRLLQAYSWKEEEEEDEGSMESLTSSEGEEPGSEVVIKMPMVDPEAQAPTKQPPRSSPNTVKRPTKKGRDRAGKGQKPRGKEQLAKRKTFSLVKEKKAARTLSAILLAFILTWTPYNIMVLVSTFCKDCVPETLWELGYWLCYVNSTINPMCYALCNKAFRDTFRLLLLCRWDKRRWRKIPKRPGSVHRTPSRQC
Chain of human Muscarinic, M4 Receptor, CHRM4 (gene 1132) (P08173 whole entry, looked up): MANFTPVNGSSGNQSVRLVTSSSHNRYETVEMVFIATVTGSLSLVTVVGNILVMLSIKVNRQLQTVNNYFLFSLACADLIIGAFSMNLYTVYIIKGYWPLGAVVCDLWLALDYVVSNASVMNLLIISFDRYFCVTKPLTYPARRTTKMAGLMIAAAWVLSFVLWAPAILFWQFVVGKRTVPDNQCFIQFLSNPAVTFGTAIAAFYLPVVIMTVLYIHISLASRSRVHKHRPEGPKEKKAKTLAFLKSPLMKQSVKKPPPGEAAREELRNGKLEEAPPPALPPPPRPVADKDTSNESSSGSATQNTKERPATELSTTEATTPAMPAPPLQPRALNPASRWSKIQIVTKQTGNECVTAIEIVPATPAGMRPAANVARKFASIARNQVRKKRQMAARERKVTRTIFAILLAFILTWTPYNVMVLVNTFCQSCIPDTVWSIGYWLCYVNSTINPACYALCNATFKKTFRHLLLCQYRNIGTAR
Chain of mouse Cholecystokinin, CCK1 Receptor (CCKA), Cckar (gene 12425) (O08786 whole entry, looked up): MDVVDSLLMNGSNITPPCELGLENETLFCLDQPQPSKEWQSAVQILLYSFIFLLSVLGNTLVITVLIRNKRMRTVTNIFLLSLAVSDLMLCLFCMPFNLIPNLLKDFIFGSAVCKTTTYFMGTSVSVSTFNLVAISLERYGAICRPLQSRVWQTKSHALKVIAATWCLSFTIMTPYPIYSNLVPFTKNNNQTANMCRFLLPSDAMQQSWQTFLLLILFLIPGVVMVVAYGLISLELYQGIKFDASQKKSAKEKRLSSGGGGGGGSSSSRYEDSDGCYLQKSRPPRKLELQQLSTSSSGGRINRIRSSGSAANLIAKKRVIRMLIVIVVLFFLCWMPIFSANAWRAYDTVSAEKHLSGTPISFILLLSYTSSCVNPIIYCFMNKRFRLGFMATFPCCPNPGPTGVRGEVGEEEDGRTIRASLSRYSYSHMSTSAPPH
Chain of Muscarinic acetylcholine receptor M5 (Homo sapiens) (P08912 whole entry, looked up): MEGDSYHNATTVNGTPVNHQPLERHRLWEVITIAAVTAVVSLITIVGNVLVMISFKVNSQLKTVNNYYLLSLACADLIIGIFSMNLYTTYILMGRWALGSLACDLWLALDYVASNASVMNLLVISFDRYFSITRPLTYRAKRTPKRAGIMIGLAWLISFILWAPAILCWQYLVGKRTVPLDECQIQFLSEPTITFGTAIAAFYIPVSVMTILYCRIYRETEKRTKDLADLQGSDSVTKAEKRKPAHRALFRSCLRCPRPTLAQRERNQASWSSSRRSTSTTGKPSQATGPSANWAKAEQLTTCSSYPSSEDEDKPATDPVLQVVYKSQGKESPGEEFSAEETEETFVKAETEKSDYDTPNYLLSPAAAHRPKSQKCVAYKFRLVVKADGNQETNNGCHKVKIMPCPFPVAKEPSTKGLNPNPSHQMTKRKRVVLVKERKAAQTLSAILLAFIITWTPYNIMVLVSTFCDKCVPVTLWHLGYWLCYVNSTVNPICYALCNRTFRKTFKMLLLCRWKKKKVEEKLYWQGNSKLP
Chain of human Opioid Receptor Delta 1 (Opiate D1), OPRD1 (gene 4985) (P41143 whole entry, looked up): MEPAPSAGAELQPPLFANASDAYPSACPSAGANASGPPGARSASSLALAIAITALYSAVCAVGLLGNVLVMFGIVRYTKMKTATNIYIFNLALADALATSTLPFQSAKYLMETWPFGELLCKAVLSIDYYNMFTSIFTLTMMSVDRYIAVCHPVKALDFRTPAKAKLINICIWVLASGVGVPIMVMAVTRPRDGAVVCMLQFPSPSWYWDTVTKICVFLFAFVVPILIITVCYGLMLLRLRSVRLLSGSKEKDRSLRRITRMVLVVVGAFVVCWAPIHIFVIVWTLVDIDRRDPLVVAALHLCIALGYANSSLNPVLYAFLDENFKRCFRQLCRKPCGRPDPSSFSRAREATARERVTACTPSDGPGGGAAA
Chain of Muscarinic acetylcholine receptor M2 (Homo sapiens) (P08172 whole entry, looked up): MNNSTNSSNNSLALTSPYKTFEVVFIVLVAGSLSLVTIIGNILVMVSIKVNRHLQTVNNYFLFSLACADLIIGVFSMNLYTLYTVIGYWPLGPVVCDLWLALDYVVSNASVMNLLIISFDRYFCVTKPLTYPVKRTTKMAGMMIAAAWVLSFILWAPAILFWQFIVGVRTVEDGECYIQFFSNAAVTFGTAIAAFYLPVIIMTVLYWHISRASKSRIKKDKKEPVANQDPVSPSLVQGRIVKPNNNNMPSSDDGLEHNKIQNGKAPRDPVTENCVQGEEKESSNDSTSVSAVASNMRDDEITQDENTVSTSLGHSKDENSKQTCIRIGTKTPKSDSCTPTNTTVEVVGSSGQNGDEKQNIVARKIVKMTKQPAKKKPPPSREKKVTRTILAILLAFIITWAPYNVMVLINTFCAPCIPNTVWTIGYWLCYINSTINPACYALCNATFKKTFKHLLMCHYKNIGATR
Chain of Neuropeptide Y receptor type 2 (Homo sapiens) (P49146 whole entry, looked up): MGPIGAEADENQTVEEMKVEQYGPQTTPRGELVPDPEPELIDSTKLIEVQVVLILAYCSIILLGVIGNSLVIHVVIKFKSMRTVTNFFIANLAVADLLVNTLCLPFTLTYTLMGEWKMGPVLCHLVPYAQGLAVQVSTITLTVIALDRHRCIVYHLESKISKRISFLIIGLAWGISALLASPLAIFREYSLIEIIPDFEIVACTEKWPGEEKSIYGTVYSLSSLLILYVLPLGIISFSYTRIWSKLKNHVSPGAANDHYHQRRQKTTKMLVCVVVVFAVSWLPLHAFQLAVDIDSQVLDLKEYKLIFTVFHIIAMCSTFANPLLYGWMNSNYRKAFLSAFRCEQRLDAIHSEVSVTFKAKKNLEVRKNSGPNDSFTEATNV
Chain of Muscarinic acetylcholine receptor M3 (Homo sapiens) (P20309 whole entry, looked up): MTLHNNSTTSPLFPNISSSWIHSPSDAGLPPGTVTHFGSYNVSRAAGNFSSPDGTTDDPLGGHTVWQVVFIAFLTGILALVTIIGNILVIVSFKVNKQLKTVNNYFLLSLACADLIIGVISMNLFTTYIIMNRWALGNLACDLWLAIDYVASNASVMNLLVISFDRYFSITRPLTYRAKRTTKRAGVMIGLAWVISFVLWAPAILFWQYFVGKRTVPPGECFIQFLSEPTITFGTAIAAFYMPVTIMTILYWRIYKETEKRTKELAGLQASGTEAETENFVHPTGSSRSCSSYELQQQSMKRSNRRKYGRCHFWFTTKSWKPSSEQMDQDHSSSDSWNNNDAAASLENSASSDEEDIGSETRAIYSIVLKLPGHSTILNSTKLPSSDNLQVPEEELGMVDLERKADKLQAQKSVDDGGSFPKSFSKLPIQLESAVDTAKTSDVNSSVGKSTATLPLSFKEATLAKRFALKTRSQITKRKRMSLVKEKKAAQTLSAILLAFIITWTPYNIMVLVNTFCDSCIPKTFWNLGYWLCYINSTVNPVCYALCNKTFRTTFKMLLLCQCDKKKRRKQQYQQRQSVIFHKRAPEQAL
Chain of human Neuropeptide Receptor Y1 (NPY1), NPY1R (gene 4886) (P25929 whole entry, looked up): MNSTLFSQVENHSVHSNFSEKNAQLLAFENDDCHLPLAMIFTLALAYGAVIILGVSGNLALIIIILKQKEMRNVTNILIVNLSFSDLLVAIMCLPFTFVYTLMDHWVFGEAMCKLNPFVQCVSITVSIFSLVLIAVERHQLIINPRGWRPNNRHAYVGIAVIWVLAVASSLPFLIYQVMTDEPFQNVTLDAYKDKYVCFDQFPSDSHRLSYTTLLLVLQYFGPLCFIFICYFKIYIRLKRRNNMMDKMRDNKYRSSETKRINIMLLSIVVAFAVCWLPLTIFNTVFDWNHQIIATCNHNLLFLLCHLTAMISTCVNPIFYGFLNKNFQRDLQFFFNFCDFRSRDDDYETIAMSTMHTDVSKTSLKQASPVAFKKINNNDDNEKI
Chain of human Orphanin, Opioid Related Nociceptin Receptor 1 (ORL1), OPRL1 (gene 4987) (P41146 whole entry, looked up): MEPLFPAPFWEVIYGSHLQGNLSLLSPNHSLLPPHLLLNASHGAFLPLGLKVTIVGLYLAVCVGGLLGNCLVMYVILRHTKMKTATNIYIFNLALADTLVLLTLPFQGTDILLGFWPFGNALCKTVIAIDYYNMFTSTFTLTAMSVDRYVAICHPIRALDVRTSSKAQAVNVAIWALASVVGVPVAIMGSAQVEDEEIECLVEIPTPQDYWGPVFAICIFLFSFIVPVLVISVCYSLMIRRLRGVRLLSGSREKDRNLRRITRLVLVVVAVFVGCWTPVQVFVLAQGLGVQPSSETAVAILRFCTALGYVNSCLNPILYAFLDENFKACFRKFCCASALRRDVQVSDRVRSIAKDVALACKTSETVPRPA

Usually AC50 stands for the concentration giving half of the maximal activity seen. For `CCCCCCCCCCCC[N+](C)(C)C`, the AC50 in assay [1] is 4.64 µM (active); in [2], 3.43 µM (active); in [3], 1.39 µM (active); in assay [4], 2.77 µM (active); in assay [5], 1.93 µM (active); in assay [6] it was 16 µM (active). Moreover, the AC50 in assay [7] was 38.9 µM (active); in assay [8], 11.7 µM (active); in [10], 20.6 µM (active); in assay [11], 9.15 µM (active); in [12], 25 µM (active). Further, the call in assay [9] and in assay [13] was inactive.

Regarding `CCOC(=O)O[C@H](C)OC(=O)c1ccc2c(c1)cc(C(=O)NC1CCN(C(C)C)CC1)n2Cc1cc(-c2ccc(Cl)s2)on1`, the AC50 was 5.44 µM (active) in assay [2]; 3.64 µM (active) in assay [3]; 2.17 µM (active) in assay [4]; 1.79 µM (active) in assay [5]; 0.0551 µM (active) in [7]; 3.36 µM (active) in assay [14]. Further, the AC50 is 23.6 µM (active) in assay [15]; 4.46 µM (active) in [16]; 22.9 µM (active) in [10]; 17.3 µM (active) in assay [11]; 21.3 µM (active) in [12]; 2.94 µM (active) in assay [13].

In the case of `NCc1cccc(C2CCN(C(=O)c3ccc(C#Cc4ccccc4F)o3)CC2)c1`, the AC50 in assay [1] was 1.78 µM (active); in assay [17], 25 µM (active); in [2], 0.929 µM (active); in [3], 0.923 µM (active); in assay [4], 0.882 µM (active); in assay [5] it was 4.14 µM (active). Further, the AC50 in assay [7] is 2.33 µM (active); in assay [14], 10.2 µM (active); in assay [10], 13.6 µM (active); in assay [18], 4.96 µM (active); in assay [11], 9.21 µM (active); in assay [12], 8.02 µM (active). Moreover, the AC50 in assay [13] was 2.56 µM (active).

As to `CCN(CC)C(=O)c1cc(S(=O)(=O)Cc2ccccc2)c(N2CCC(c3ccccc3)CC2)cc1N(CC)CCN(C)C`, the AC50 is 8.82 µM (active) in assay [1]; 7.89 µM (active) in assay [2]; 9.84 µM (active) in assay [4]; 6.24 µM (active) in [5]; 14.6 µM (active) in [6]; 14.2 µM (active) in [14]. In addition, the AC50 was 10.2 µM (active) in assay [11], 7.94 µM (active) in [12] and 10.3 µM (active) in assay [13]. Besides, the result in assay [15] was inactive.

With `CN(C)C(=O)C1(N2CCCCC2)CCN(CC[C@@]2(c3ccc(Cl)c(Cl)c3)CN(C(=O)c3ccccc3)CCO2)CC1`, the AC50 is 11.7 µM (active) in [1]; 9.78 µM (active) in assay [2]; 6.82 µM (active) in assay [3]; 6.99 µM (active) in [4]; 6.44 µM (active) in assay [5]; 8.65 µM (active) in assay [7]. Further, the AC50 in [14] was 10.3 µM (active); in assay [16], 4.88 µM (active); in assay [10] it was 3.99 µM (active); in assay [12], 1.18 µM (active); in assay [13], 1.41 µM (active); in assay [19], 14 µM (active). Further, the outcome in [18] was inactive.

The values above are taken from PubChem BioAssay (EPA / NIEHS).
